AmpC inh det: blocks E. coli AmpC beta-lactamase in presence of detergent; purified AmpC, nitrocefin hydrolysis with detergent; Potency, µM (doses to about 28.7 µM), for inactives: at the top dose activity change, negative = inhibition; 71,000 tested, 0.09% active; AID 584; active = well fitted curve in the direction sought with a large enough effect; inconclusive = small, poorly fitted or top-dose-only effect; also: % is scaled to controls: 0 for no effect and ±100 for the full control effect
Target sequence (P00811 whole entry, looked up): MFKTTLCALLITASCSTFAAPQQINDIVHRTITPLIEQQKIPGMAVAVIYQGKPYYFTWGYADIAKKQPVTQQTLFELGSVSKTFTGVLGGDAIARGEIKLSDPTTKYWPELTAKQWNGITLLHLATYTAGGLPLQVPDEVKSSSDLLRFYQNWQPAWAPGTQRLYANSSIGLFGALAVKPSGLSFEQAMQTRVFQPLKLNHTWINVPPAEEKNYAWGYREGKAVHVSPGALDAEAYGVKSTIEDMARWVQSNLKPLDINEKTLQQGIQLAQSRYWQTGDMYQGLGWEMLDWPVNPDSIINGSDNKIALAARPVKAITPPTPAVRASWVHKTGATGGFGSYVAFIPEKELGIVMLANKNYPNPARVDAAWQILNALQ
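E. coli AmpC (5.3 nM) in 20 mM phosphate pH 7.0 with 0.01% Triton X-100, preincubated 15 min RT with compound; nitrocefin (2 uL of 800 uM stock) hydrolysis followed by 480 nm absorbance every 20 s over 4 min.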
AmpC nodet inh: blocks E. coli AmpC beta-lactamase in absence of detergent; P00811; AID 585; 71,000 tested, 1.8% active; Potency, µM (series often up to 28.7 µM), for the others: at the highest dose activity change, negative = inhibition; AmpC nitrocefin hydrolysis, absorbance 480 nm, no detergent; also: % of control where 0% means no effect
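Enzyme, pH 7.0 phosphate. Compound titrations were pre-incubated with AmpC for 15 min at room temperature before nitrocefin (stock 800 uM) addition; product formation was recorded at 480 nm every 20 s for 4 min.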
Anthrax LT inh: blocks cellular internalization of anthrax lethal toxin. Cells, anthrax lethal toxin internalization, FRET ratio (460/530). 70,000 tested, 0.67% active. Potency, µM (top dose mostly 40 µM), inactives show at the top dose activity change, negative = inhibition, hits mostly inhibitors. AID 912; also: % is scaled to controls: 0 for no effect and ±100 for the full control effect; nearly all actives have a fitted effect of over 50% in size
Prx2 Sm inh: Schistosoma mansoni Prx2 inhibition; Potency, µM; 65,000 tested, 0.07% active; S. mansoni Prx2 activity coupled to TGR/GSH (TGR is thioredoxin glutathione reductase), NADPH fluorescence loss, qHTS; AID 448
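Purified S. mansoni TGR and Prx2 in pH 7.4 phosphate buffer with EDTA and Tween-20 were preincubated with compounds for 15 min. Further NADPH/GSH was added, then a 2.5 mM H2O2 aliquot initiated turnover, followed kinetically by NADPH fluorescence.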
* marks the source's active call; other numbers are inactive results; i = inactive; ? = inconclusive; nt = not tested or not shown; [ ] = dose if it differs, or a comment. Shown are actives, neighbours in structure and some others; about 2.4% of the full set was active somewhere. Unless noted, calls follow the shape of the full dose curve. Potency is read from the fitted curve at half-maximal effect.

SMILES	AmpC inh det	AmpC nodet inh	Anthrax LT inh	Prx2 Sm inh
c1ccc2cc3c(cc2c1)-c1cccc2cccc-3c12	10%	1%	?	nt
COCc1nnc(NS(=O)(=O)c2ccc(C)cc2)s1	15%	-10%	-6%	>57
O=C(Cc1cccs1)Nc1ccc(S(=O)(=O)N2CCCCC2)cc1	-2%	13µM*[single pt active]	-3%	>57
CC(=O)c1ccc(OC2C=CC(C#Cc3ccc(Br)cc3)OC2CO)cc1 (configuration not stated)	nt	nt	-19%[8 µM]	nt
O=C(c1ccc(CSCc2ccccc2F)o1)N1CCN(c2ccc(N3CCOCC3)nn2)CC1	11%	162%	7.9µM*	>57
O=C(NCc1ccco1)c1cc2c(s1)CSC2	12%	-25%	-13%	nt
COc1cc(/C=C\C(=O)N2CCCCC2=O)cc(OC)c1OC	-1%	34%	?	nt
Cc1nn(-c2ccccn2)c(C)c1Oc1ccccc1O	-1%	1%	3%	>57
COc1ccc(-c2nnc(SCC(=O)Nc3cccc(Cl)c3)o2)cc1	3%	7.9µM*	1%	>57
COc1cccc(CSCC(=O)O)c1	-1%[5.75 µM]	0%[5.75 µM]	?	>57
Cc1n[nH]c(C)c1S(=O)(=O)N(CC(=O)Nc1ccc2c(c1)OCCO2)c1ccc(C(C)C)cc1	2%	31%	16µM*	>57
Cn1cccc1Cc1nnc(SCC(=O)NC2CCCC2)n1-c1ccc(F)cc1	15%	4µM*[single pt active]	-24%	>57
CCC(C)NC(=O)CC1Oc2ccc(C)cc2NC1=O (configuration not stated)	13%	4µM*[single pt active]	-3%	>57
Cn1c(SCC(=O)NCc2ccc3c(c2)OCO3)nc2scc(-c3cccs3)c2c1=O	-4%	16µM*[single pt active]	-9%	>57
O=C1c2ccccc2C(O)N1Cc1ccc2c(c1)OCO2 (configuration not stated)	13%	4µM*[single pt active]	-5%	>57
COc1cc(-c2nc(-c3cccc(C)c3)no2)cc(OC)c1OC	-1%	68%	?	nt
Clc1nc(NCCc2ccccc2)c2ncn(-c3ccccc3)c2n1	0%[5.75 µM]	-11%[5.75 µM]	0%[8 µM]	>57
C[C@@H](C(=O)Nc1ccc2ccccc2c1)[C@H]1C[C@]1(C)[C@H](NC(=O)OCc1ccccc1)c1ccccc1	2%	7.9µM*	?	>57
O=C(CC1Oc2ccccc2NC1=O)NCCCN1CCOCC1 (configuration not stated)	9%	2%	7%	>57
COc1cccc(-c2cncnc2NCc2ccccc2)c1	10µM*	13µM*	?	>57
Cn1nc(-c2ccc(Cl)cc2)c2cc(C(=O)NC3CC3)sc21	10%	4µM*[single pt active]	-2%	>57
CC(C)CC(=O)N1CCN(Cc2cccc(F)c2)CC1	14%	46%	-2%	nt
CCCS(=O)(=O)NCCc1csc(-c2cccnc2)n1	11%	17%	-2%	>57
C=CCn1c(SCCCC)nc(O)cc1=O	11%	4µM*[single pt active]	-3%	>57
CCOC(=O)C(C(C)=O)c1c(Br)c(O)c(O)c2c(C(=O)c3ccc(C)cc3)coc12 (configuration not stated)	-3%	6.3µM*	?	>57
SMILES	AmpC inh det	AmpC nodet inh	Anthrax LT inh	Prx2 Sm inh
COC(=O)[C@H](Cc1ccccc1)NC(=O)C/C=C\[C@@H](C)[C@@H](CO)OC	nt	nt	-2%[8 µM]	nt
COc1ccc(C2CC(c3ccco3)n3ncnc3N2)cc1 (configuration not stated)	8%	2.5µM*[single pt active]	-10%	>57
Cc1c2oc3c(C)ccc(C(=O)N[C@@H]4C(=O)N[C@@H](C(C)C)C(=O)N5CCC[C@@H]5C(=O)N(C)CC(=O)N(C)[C@@H](C(C)C)C(=O)O[C@H]4C)c3nc-2c(C(=O)N[C@@H]2C(=O)N[C@@H](C(C)C)C(=O)N3CCC[C@@H]3C(=O)N(C)CC(=O)N(C)[C@@H](C(C)C)C(=O)O[C@H]2C)c(N)c1=O	-3%	134%	?	>57
O=C(Nc1cccc(S(=O)(=O)C(F)F)c1)c1ccc(Cl)c(S(=O)(=O)N2CCOCC2)c1	2%	-7%	10µM*	>57
CCOc1ccc(NC(=O)c2nnn(CC(=O)Nc3ccccc3OC)c2N)cc1	5%	12%	-2%	>57
O=S(=O)(c1ccc(F)cc1)N1CCC(N2CCCC2)CC1	9%	4µM*[single pt active]	?	>57
CCOC(=O)CSCc1nc(-c2ccc(Cl)cc2)oc1C	25%	4µM*[single pt active]	?	>57
CCOC(=O)C1CCN(C(c2cc(OC)c(OC)c(OC)c2)c2sc3nc(C)nn3c2O)CC1 (configuration not stated)	6%	10%	16µM*	>57
CC(C)=NOC[C@@H](O)COCc1ccco1	nt	nt	3%[8 µM]	nt
CC(=O)CC(=O)Nc1ccccc1	12%	12%	0%	nt
N#CC1=C(N)Oc2cc(O)ccc2C1c1cccs1 (configuration not stated)	17%	-24%	-25%	nt
O=C(Cn1c(C(=O)N2CCc3ccccc3C2)cc2sccc21)c1ccccc1	6%	16µM*[single pt active]	?	>57
O=C(O)C(Cl)Br (configuration not stated)	10%	-1%	-1%	nt
O=C(CSc1nnc(Cc2csc(Nc3cccc(Cl)c3)n2)o1)N1CCc2ccccc21	1%	13µM*	-26%	>57
CC1(C)S[C@@H]2[C@H](NC(=O)[C@@H](N)c3ccccc3)C(=O)N2[C@H]1C(=O)O[C@H]1OC(=O)c2ccccc21	?	0.04µM*	-7%[3.58 µM]	>57
N#CCCS(=O)(=O)c1nnnn1-c1ccccc1	-7%	0%	10µM*	?
COc1cccc(-c2cc(C(=O)Nn3cnnc3)c3ccccc3n2)c1	12%	-9%	-5%	>57
CCc1ccc(NC(=O)c2cc(CC(C)C)on2)cc1	12%	4µM*[single pt active]	-29%	>57
O=C(CCCn1c(=O)[nH]c2ccccc2c1=O)N1CCN(c2ccccn2)CC1	12%	3.2µM*[single pt active]	12%	>57
N#Cc1sc2nc(-c3ccccc3)cc(-c3ccco3)c2c1N	-1%	6.3µM*	?	>57
Cc1ccccc1CNc1ncnc2c1ncn2[C@@H]1O[C@@H](CO)[C@H](O)[C@@H]1O	-3%	2%	?	>11
COc1ccccc1-c1ccc2ncnc(N3CCOCC3)c2c1	7%	133%	?	>57
